This is part of a sample that, as a whole, favours compounds with a hit. Of some 83,000 tested, about 20% had one in any assay.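 Each cell line was grown in a 96-well plate and treated with one concentration of compound for 48 hours. Values below 10 were considered active.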 Calls of active or inactive are those of the source.
Columns and labels:
Assay in all cases: NCI-60 one-dose screen, 48 h (100 = growth as untreated, 0 = no growth, -100 = all killed)
Conditions in all cases: 10 µM unless noted
NCI-H23 lung = tested on: NCI-H23 lung
NCI-H226 lung = tested on: NCI-H226 lung
NCI-H322M lung = tested on: NCI-H322M lung
HOP-62 NSCLC = tested on: HOP-62 NSCLC
NCI-H460 lung = tested on: NCI-H460 lung
NCI-H522 lung = tested on: NCI-H522 lung
A549/ATCC NSCLC = tested on: A549/ATCC NSCLC
786-0 renal = tested on: 786-0 renal
COLO 205 colon = tested on: COLO 205 colon
DU-145 prostate = tested on: DU-145 prostate
K-562 leukemia = tested on: K-562 leukemia
MALME-3M melanoma = tested on: MALME-3M melanoma
MDA-MB-231 breast = tested on: MDA-MB-231 breast
RXF 393 renal = tested on: RXF 393 renal
SF-268 CNS = tested on: SF-268 CNS
SF-295 CNS = tested on: SF-295 CNS
SF-539 CNS = tested on: SF-539 CNS
UACC-257 melanoma = tested on: UACC-257 melanoma
M14 melanoma = tested on: M14 melanoma

Measured: growth

Cc1occc1-c1nc2s/c(=C/c3ccc(-c4cc(C(F)(F)F)ccc4Cl)o3)c(=O)n2n1
inactive: NCI-H23 lung 104% | NCI-H226 lung 98.1% | NCI-H322M lung 101% | HOP-62 NSCLC 116% | NCI-H460 lung 109% | NCI-H522 lung 98.2% | A549/ATCC NSCLC 102% | 786-0 renal 103% | COLO 205 colon 112% | DU-145 prostate 103% | K-562 leukemia 105% | MALME-3M melanoma 98.5% | MDA-MB-231 breast 104% | RXF 393 renal 108% | SF-268 CNS 97.2% | SF-295 CNS 99.7% | SF-539 CNS 103% | UACC-257 melanoma 105% | M14 melanoma 97.1%

Cc1ccc(C2=Nn3c(nnc3-c3ccccc3)SC2)cc1
inactive: NCI-H23 lung 36.6% | NCI-H226 lung 61.2% | NCI-H322M lung 60.8% | HOP-62 NSCLC 27.5% | NCI-H460 lung 11.1% | A549/ATCC NSCLC 44.6% | 786-0 renal 46.8% | DU-145 prostate 22.2% | K-562 leukemia 15.7% | MALME-3M melanoma 59.5% | MDA-MB-231 breast 51.4% | SF-268 CNS 49.5% | SF-295 CNS 10.4% | SF-539 CNS 11.2% | UACC-257 melanoma 55.5% | M14 melanoma 12.2%
active: NCI-H522 lung -2.45% | COLO 205 colon 3.27% | RXF 393 renal -6.84%

C=C=COc1cccc(/C(N)=N/C(N)=N/c2nc3ccccc3s2)c1
inactive: NCI-H23 lung 75.9% | NCI-H226 lung 83.7% | NCI-H322M lung 103% | HOP-62 NSCLC 101% | NCI-H460 lung 93.9% | NCI-H522 lung 97% | A549/ATCC NSCLC 104% | 786-0 renal 90.3% | COLO 205 colon 112% | DU-145 prostate 101% | K-562 leukemia 23.5% | MALME-3M melanoma 93% | MDA-MB-231 breast 76.2% | RXF 393 renal 104% | SF-268 CNS 78.1% | SF-295 CNS 110% | SF-539 CNS 70.4% | UACC-257 melanoma 104% | M14 melanoma 67.9%

C=C(C=O)[C@@H]1CC[C@]2(CO)CC[C@]3(C)[C@H](CC[C@@H]4[C@@]5(C)CCCNC(C)(C)[C@@H]5CC[C@]43C)[C@@H]12
inactive: NCI-H23 lung 63.5% | NCI-H226 lung 76.5% | NCI-H322M lung 95.8% | HOP-62 NSCLC 88.9% | NCI-H460 lung 86% | NCI-H522 lung 77.6% | A549/ATCC NSCLC 81.1% | 786-0 renal 94.3% | COLO 205 colon 77.3% | DU-145 prostate 53% | MALME-3M melanoma 67% | MDA-MB-231 breast 90.8% | RXF 393 renal 94.2% | SF-268 CNS 83.9% | SF-295 CNS 83.1% | SF-539 CNS 71.8% | UACC-257 melanoma 72.3% | M14 melanoma 61.3%
active: K-562 leukemia -1.23%

CC(O)c1cc2ccccc2c(=O)o1 (stereo not given)
inactive: NCI-H23 lung 99.8% | NCI-H226 lung 89.2% | NCI-H322M lung 103% | HOP-62 NSCLC 105% | NCI-H460 lung 104% | NCI-H522 lung 98.6% | A549/ATCC NSCLC 102% | 786-0 renal 101% | COLO 205 colon 112% | DU-145 prostate 110% | K-562 leukemia 101% | MALME-3M melanoma 98.2% | MDA-MB-231 breast 103% | RXF 393 renal 129% | SF-268 CNS 98.3% | SF-295 CNS 97.7% | SF-539 CNS 95.2% | UACC-257 melanoma 96.7% | M14 melanoma 107%

Cc1cccc2c3c(sc12)C(c1ccc(F)cc1)C(C#N)=C(/N=C/c1ccc(Cl)cc1)O3 (stereo not given)
active: NCI-H460 lung 5.27% | NCI-H522 lung -53% | COLO 205 colon -49% | K-562 leukemia 7.18% | RXF 393 renal 2.24% | SF-295 CNS 3.61% | SF-539 CNS -13.1% | M14 melanoma -3.44%
inactive: NCI-H23 lung 19.1% | NCI-H226 lung 29.9% | NCI-H322M lung 47.4% | HOP-62 NSCLC 28% | A549/ATCC NSCLC 21.7% | 786-0 renal 25.6% | DU-145 prostate 20.8% | MALME-3M melanoma 63.5% | MDA-MB-231 breast 25.6% | SF-268 CNS 41.5% | UACC-257 melanoma 56.4%

O=C(Nc1nonc1-c1ccccc1)c1ccc(C(F)(F)F)cc1
inactive: NCI-H23 lung 72.6% | NCI-H226 lung 89.4% | NCI-H322M lung 86.9% | HOP-62 NSCLC 81.5% | NCI-H460 lung 47.6% | NCI-H522 lung 82.7% | A549/ATCC NSCLC 87.3% | 786-0 renal 90.4% | COLO 205 colon 119% | DU-145 prostate 92.5% | K-562 leukemia 70% | MALME-3M melanoma 68.5% | MDA-MB-231 breast 85.1% | RXF 393 renal 90.3% | SF-268 CNS 81.6% | SF-295 CNS 59.7% | SF-539 CNS 95.9% | UACC-257 melanoma 77.8% | M14 melanoma 71.1%

CCOC(=O)c1c(Nc2ccccc2)nn2c(-c3ccc(OC)cc3)ccnc12
active: RXF 393 renal -2.68%
inactive: NCI-H23 lung 86% | NCI-H226 lung 93.5% | NCI-H322M lung 87.1% | HOP-62 NSCLC 95.3% | NCI-H460 lung 93.5% | NCI-H522 lung 88.1% | A549/ATCC NSCLC 88.7% | 786-0 renal 64.5% | COLO 205 colon 99.9% | DU-145 prostate 90.8% | K-562 leukemia 45.3% | MALME-3M melanoma 87.6% | MDA-MB-231 breast 79.4% | SF-268 CNS 101% | SF-295 CNS 89.5% | SF-539 CNS 83.8% | UACC-257 melanoma 110% | M14 melanoma 96%

COc1ccc(-n2c(SCc3n[nH]c(=S)o3)nc3ccc(Cl)cc3c2=O)cc1
inactive: NCI-H23 lung 99% | NCI-H226 lung 77.6% | NCI-H322M lung 97.6% | HOP-62 NSCLC 97.2% | NCI-H460 lung 103% | NCI-H522 lung 87.6% | A549/ATCC NSCLC 97.7% | 786-0 renal 94.1% | COLO 205 colon 114% | DU-145 prostate 96.3% | K-562 leukemia 99.6% | MALME-3M melanoma 95.3% | MDA-MB-231 breast 94.6% | RXF 393 renal 89.5% | SF-268 CNS 92.1% | SF-295 CNS 97.3% | SF-539 CNS 91.5% | UACC-257 melanoma 102% | M14 melanoma 112%

CCCn1cnc2c(c1=N)C(c1ccc(Cl)cc1)c1sc3c(CC)cccc3c1O2 (stereo not given)
inactive: NCI-H23 lung 19.2% | NCI-H226 lung 57.7% | NCI-H322M lung 45.8% | HOP-62 NSCLC 31.1% | A549/ATCC NSCLC 30.4% | 786-0 renal 30% | DU-145 prostate 13.7% | K-562 leukemia 11.3% | MALME-3M melanoma 55.6% | MDA-MB-231 breast 30.8% | SF-268 CNS 45.4% | UACC-257 melanoma 83.9%
active: NCI-H460 lung 7.5% | NCI-H522 lung -25.7% | COLO 205 colon -14.3% | RXF 393 renal -22.5% | SF-295 CNS -12.8% | SF-539 CNS -19.7% | M14 melanoma 2.63%

COc1ccc([C@H]2[C@H](O)C(=O)N2c2cc(OC)c(OC)c(OC)c2)cc1F
active: NCI-H460 lung 4.56% | NCI-H522 lung -56% | COLO 205 colon -79.1% | K-562 leukemia 8.75% | SF-295 CNS 8.48% | SF-539 CNS -5.31% | M14 melanoma 2.83%
inactive: NCI-H23 lung 22.2% | NCI-H226 lung 32.6% | NCI-H322M lung 50.8% | HOP-62 NSCLC 23.7% | A549/ATCC NSCLC 18.5% | 786-0 renal 12% | DU-145 prostate 14.6% | MALME-3M melanoma 65.9% | MDA-MB-231 breast 24.5% | RXF 393 renal 27% | SF-268 CNS 37.4% | UACC-257 melanoma 57.7%

O=C(CSc1nc2ccccc2c(=O)n1-c1ccccc1)Nc1cccc(C(=O)/C=C/c2ccccc2)c1
inactive: NCI-H23 lung 102% | NCI-H226 lung 83.1% | NCI-H322M lung 102% | HOP-62 NSCLC 99% | NCI-H460 lung 91.6% | NCI-H522 lung 92% | A549/ATCC NSCLC 80.1% | 786-0 renal 98.5% | COLO 205 colon 106% | DU-145 prostate 94.8% | K-562 leukemia 70.1% | MALME-3M melanoma 101% | MDA-MB-231 breast 94.3% | RXF 393 renal 83.1% | SF-268 CNS 94.8% | SF-295 CNS 98% | SF-539 CNS 98.8% | UACC-257 melanoma 99.8% | M14 melanoma 97.5%

CNC(=O)c1cc(Oc2ccc3nc(NC(=O)c4cc(N5CCOCC5)cc(C(F)(F)F)c4)sc3c2)ccn1
active: RXF 393 renal -9.02%
inactive: NCI-H23 lung 88.2% | NCI-H226 lung 85.4% | NCI-H322M lung 89.4% | HOP-62 NSCLC 89.3% | NCI-H460 lung 67.5% | NCI-H522 lung 81.6% | A549/ATCC NSCLC 68.5% | 786-0 renal 80.3% | COLO 205 colon 94% | DU-145 prostate 86.1% | K-562 leukemia 67.2% | MALME-3M melanoma 87.1% | MDA-MB-231 breast 76.2% | SF-268 CNS 86% | SF-295 CNS 44.6% | SF-539 CNS 91.5% | UACC-257 melanoma 82.4% | M14 melanoma 77.5%

Cc1cc(C)cc(C(=O)Nc2cccc(C#Cc3cccc4[nH]nc(N)c34)c2)c1
active: K-562 leukemia 9.8% | RXF 393 renal -10.9%
inactive: NCI-H23 lung 76.6% | NCI-H226 lung 67.3% | NCI-H322M lung 88.4% | HOP-62 NSCLC 67% | NCI-H460 lung 50.7% | NCI-H522 lung 23.6% | A549/ATCC NSCLC 54.8% | 786-0 renal 89.9% | COLO 205 colon 77.9% | DU-145 prostate 71.9% | MALME-3M melanoma 86.2% | MDA-MB-231 breast 40% | SF-268 CNS 55% | SF-295 CNS 65% | SF-539 CNS 38.6% | UACC-257 melanoma 90.7% | M14 melanoma 43.5%

COc1ccc2[nH]cc(/C=N/Nc3nc4ccccc4s3)c2c1
inactive: NCI-H23 lung 67.6% | NCI-H226 lung 75.6% | NCI-H322M lung 79.2% | HOP-62 NSCLC 62.9% | NCI-H460 lung 32.1% | NCI-H522 lung 28.5% | A549/ATCC NSCLC 52.4% | 786-0 renal 52.9% | COLO 205 colon 80.4% | DU-145 prostate 60.3% | K-562 leukemia 24.3% | MALME-3M melanoma 98.4% | MDA-MB-231 breast 67.2% | RXF 393 renal 60.8% | SF-268 CNS 55.9% | SF-295 CNS 58.5% | SF-539 CNS 70.5% | UACC-257 melanoma 81.9% | M14 melanoma 52%

— PubChem BioAssay (NCI)
